IL1B secr inh: inhibitors of inflammasome signaling (IL-1 beta secretion). THP-1 LPS/ATP IL-1B secretion, AlphaLISA, 16 h; hits give low values. activity change, % at 57.5 µM. 4.7% of 360,000 active; in the data active = activity change below about -50%; inconclusive = mostly about -30% to -49%
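Secreted IL-1B measured by AlphaLISA bead assay after 16 h compound exposure of THP-1 cells; compounds (final up to 57.5 uM) added 1 h before LPS (250 ng/mL) and ATP (1.25 mM) stimulation; lower signal means less secretion.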
RORg inh: ROR gamma (mouse) transcription inhibition. 5.4% of 310,000 active. Drosophila S2 Gal4-RORgamma UAS-luciferase reporter, 20 h. AID 2551. Potency, µM (highest dose often 53.6 µM), without a hit: at the highest dose activity change, negative = inhibition, usual class: inhibitors. P51450; note: potency is the fitted concentration of half-maximal effect; nearly all actives have a fitted effect of over 60% in size
Target sequence (P51450 whole entry, looked up, the tested form may be a part): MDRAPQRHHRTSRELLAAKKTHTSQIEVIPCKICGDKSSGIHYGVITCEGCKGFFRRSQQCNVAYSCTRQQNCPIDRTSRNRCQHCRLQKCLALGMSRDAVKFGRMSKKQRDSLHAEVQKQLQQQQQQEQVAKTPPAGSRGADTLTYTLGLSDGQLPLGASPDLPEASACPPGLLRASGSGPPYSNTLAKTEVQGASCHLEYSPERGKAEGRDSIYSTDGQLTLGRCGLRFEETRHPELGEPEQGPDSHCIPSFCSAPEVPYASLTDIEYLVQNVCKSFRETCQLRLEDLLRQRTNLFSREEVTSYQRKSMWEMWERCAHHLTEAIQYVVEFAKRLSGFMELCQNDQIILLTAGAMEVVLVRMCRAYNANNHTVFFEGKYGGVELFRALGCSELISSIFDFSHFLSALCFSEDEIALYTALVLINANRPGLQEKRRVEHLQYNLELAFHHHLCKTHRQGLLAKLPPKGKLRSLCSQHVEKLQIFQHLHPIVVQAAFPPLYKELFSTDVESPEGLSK
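Luciferase reporter read in Schneider cells carrying Gal4-RORγ (mouse) and UAS-Photinus luciferase; cells given compound 1 h before 700 uM copper sulfate induction, then incubated 20 h at ambient temperature.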
LDHA inh: LDHA (human) enzyme inhibition; P00338; purified LDHA, NADH/diaphorase-resazurin fluorescence; hits give low values; activity change, % (values are at about 110 or 230 µM); 0.15% of 480,000 active; in the data active = activity change below about -30%; inconclusive = mostly about -25% to -30%;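 note: plate controls were DMSO wells for no effect and wells without enzyme for full effect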
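LDH5 2 nM; NADH 0.06 mM, pyruvate 0.2 mM; 200 mM Tris pH 7.4, EDTA, Tween-20; 5 min RT. Detection: diaphorase 0.133 mg/mL + resazurin 37 µM, fluorescence ex540/em590 at 0 and 20 min; normalized to enzyme-free and DMSO wells.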
Gal4-VP16 FLuc: counter-screen for ROR gamma inhibitors: Gal4-VP16 reporter; Drosophila S2 Gal4-VP16 UAS-luciferase, luminescence, 20 h; Potency, µM (series often up to 53.6 µM), for the others: at the highest dose activity, negative = inhibition, usual class: inhibitors; 3.5% of 310,000 active;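 note: Gal4-VP16 expression switched on by copper sulfate through the metallothionein promoter; potency is the fitted concentration of half-maximal effect; nearly all actives have a fitted effect of over 50% in size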
DT40 TDP1 no CPT: qHTS for Inhibitors of human tyrosyl-DNA phosphodiesterase 1 (TDP1): qHTS in cells in absence of CPT; DT40 Tdp1-/- hTDP1 cells, no CPT, ATP luminescence, 48 h; AID 686978, 2013; 15% of 420,000 active; Potency, µM (top dose mostly 46.2 µM), inactives show at the highest dose activity change, negative = growth inhibition, usual class: inhibitors; note: potency is the fitted concentration of half-maximal effect; nearly all actives have a fitted effect of over 55% in size
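Chicken DT40 Tdp1-/- cells stably complemented with human TDP1 were seeded at 400 cells/well with DMSO in place of 20 nM camptothecin. After compound pinning, cells grew at least 48 hr at 37 °C; viability read by CellTiter-Glo luminescence.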
TDP1 cell CPT: DT40-hTDP1 cell growth loss with CPT; 12% of 420,000 active; AID 686979; chicken DT40 Tdp1-/-;hTDP1 cells + 20 nM CPT, ATP luminescence, 48 h; Potency, µM (series often up to 46.2 µM), without a hit: top-dose activity change, negative = growth inhibition, usual class: inhibitors; note: potency is the fitted concentration of half-maximal effect; nearly all actives have a fitted effect of over 55% in size
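Cell growth measured by CellTiter-Glo luminescence after a minimum 48 h, 37 C compound exposure with 20 nM CPT in Tdp1-knockout DT40 cells stably expressing hTDP1, seeded 400/well; qHTS titration format.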
* hit, by the source's call; ? = inconclusive; / = no result given; ! = not active in a repeat; [ ] = remark or other dose. Compounds with a hit are over-represented: about 18% of the library has one in this group of screens. Unless noted, calls come from the whole dose curve; as a rule, active = well fitted curve in the direction sought with a large enough effect; inconclusive = small, poorly fitted or top-dose-only effect, or another doubt; inactive = no such curve, though single readings can be large; an effect the other way counts as inactive or inconclusive. Unless noted, % is set by controls: 0 for no effect and ±100 for the full control effect.

SMILES | IL1B secr inh | RORg inh | LDHA inh | Gal4-VP16 FLuc | DT40 TDP1 no CPT | TDP1 cell CPT
CCc1ccc(NC(=O)C2CCN(S(=O)(=O)c3c(C)noc3C)CC2)cc1 | 1 | 12% | -2 | 5% | 18µM*! | ?
CC(C)Nc1nnc(SCc2nc(-c3ccccc3Cl)no2)s1 | / | / | 7 | / | / | /
CCCc1cc(=O)n2[nH]c(NC(=O)C(C)C)nc2n1 | / | / | -6 | / | / | /
CC(=O)Nc1cccc(-c2ccnc3c2CC(C(=O)Nc2cccc(OC(F)(F)F)c2)O3)c1 (stereo not given) | 9 | / | -1 | / | 18µM* | ?
CC(=O)c1ccc2c(c1)OCCOCCOCCO2 | 6 | -13% | 4 | -5% | -9% | -5%
FC(F)C(F)(F)Sc1nc2ccccc2[nH]1 | / | / | 4 | / | / | /
COc1cc(/C=C2\CC/C(=C\c3cc(OC)c(OC)c(OC)c3)C2=O)cc(OC)c1OC | -60* | 15% | 6 | -7% | 10µM* | ?
COc1cccc(CN(C)CC(=O)NC(=O)NC2CC2)c1OC | / | / | 5 | / | / | /
FC(F)(F)c1ccc(CSc2c[nH]c3ccccc23)cc1 | / | / | 8 | / | / | /
O=C(Nc1ccccc1C(F)(F)F)Nc1c(N2CCCC2)c2ccccc2oc1=O | / | / | 0 | / | / | /
CCOC(=O)C1Nc2c(cc(C(F)(F)F)cc2[N+](=O)[O-])C2c3ccccc3CC12 (stereo not given) | 12 | / | 8 | / | ? | 18µM*
CCn1c(CN(C)c2ccccc2)nc2ccccc21 | -17 | 10µM* | 4 | 22µM* | ? | ?
Cn1nnc(NC(=S)NC(=O)c2cccs2)n1 | 10 | 8.9µM* | -1 | 13µM* | ? | ?
CCC[N+](CC#Cc1ccccc1)(CCC)CC(=O)OC | 28 | -4% | -9 | ? | 4% | ?
CCOc1ccc(C(=O)C2CCN(CC(=O)Nc3ccccc3N3CCOCC3)CC2)cc1 | -25 | 4% | 1 | ? | 18µM* | 16µM*
CCCCCNC(=O)c1cc(-c2ccc(Cl)cc2)nc2ccccc12 | / | / | 3 | / | / | /
CCOc1ccc2[nH]c3c(N4CCC5(CC4)OCCO5)ncnc3c2c1 | ? | -2% | 4 | 5% | 23µM* | 23µM*
CSc1ccc(CN(C)C(=O)/C=C/c2cccs2)cc1 | / | / | 8 | / | / | /
Cc1cc(SCC(=O)NC2CC2)nc2c(C)cccc12 | / | / | 7 | / | / | /
CN(Cc1ccccc1)C(=O)/C=C/c1cccs1 | / | / | 9 | / | / | /
Cc1ccc(NC(=O)CSc2nc(=O)[nH]c3c2CCCC3)cc1 | / | / | -3 | / | / | /
COc1cc(/C=C(/C#N)C(=O)Nc2cccc(C(F)(F)F)c2)ccc1OC(F)F | / | / | 0 | / | / | /
CCc1ccc(OCC(=O)Nc2ncn[nH]2)c(Br)c1 | / | / | -2 | / | 0% | -7%
COc1cc(NC(=O)Cc2cccs2)cc(OC)c1 | -2 | 10% | 5 | 1% | 18µM* | ?
CCc1ccc(OCC(=O)NNC(=O)c2cnccn2)c(Br)c1 | 0 | ? | 1 | 6.3µM* | 8.2µM* | 5.8µM*
SMILES | IL1B secr inh | RORg inh | LDHA inh | Gal4-VP16 FLuc | DT40 TDP1 no CPT | TDP1 cell CPT
O=C(/C=C/c1cccc(Cl)c1)NC1CCCC1 | / | / | -1 | / | / | /
COc1ccc(CN(CCCN2CCOCC2)C(=O)Nc2ccccc2)cc1OC | -10 | 5% | -2 | 11% | -10% | -5%
COc1ccc2oc(C(=O)NCc3cc(OC)c(OC)cc3OC)c(C)c2c1 | -14 | 35% | -8 | -4% | 16µM* | 23µM*
O=c1c2ccccc2n2c(-c3ccc(F)c(F)c3)nnc2n1CCc1ccccc1 | / | / | -10 | / | ? | ?
O=S(=O)(c1ccc(F)cc1)N(Cc1nc(-c2ccccc2)no1)c1ccccc1 | / | / | 0 | / | / | /
O=C(/C=C/Nc1ccc(F)cc1F)c1ccco1 | -7 | 7.9µM* | 5 | 7.1µM* | -26% | -9%
CCOc1ccc(NC(=O)CCc2c(C)nc3cc(-c4ccc(Cl)cc4)nn3c2C)cc1 | / | / | -4 | / | 16µM* | 15µM*

Bioassay records from PubChem.
